POLI inh: DNA polymerase iota (human) inhibition. AID 588590. Potency, µM (series often up to 115 µM), inactives show top-dose activity, negative = inhibition, actives largely listed as inhibitors. actives 1% (n = 390,000). Pol iota fluorescent replication assay, 10 min
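Fluorescent replication assay read twice, at 0 min and 10 min after adding 50 nM (final) substrate. Enzyme (10 nM) and compounds were first incubated 15 min at room temperature; enzyme-free buffer wells were negative controls.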
WRN inhibitor: WRN helicase (human) inhibition | Q14191 | WRN helicase unwinding, fluorescent forked duplex, kinetic | Potency, µM (series often up to 114 µM), for the others: top-dose activity change, negative = inhibition, actives largely listed as inhibitors | actives 0.46% (n = 360,000) | AID 651768; note: % is set by controls: 0 for no effect and ±100 for the full control effect; nearly all actives have a fitted effect of over 55% in size
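WRN at 20 nM final preincubated with compound 15 min at room temperature; reaction started with 100 nM fluorophore/quencher forked duplex oligonucleotide and 2 mM ATP final. Unwinding followed kinetically by red fluorescence (ex 525, em 598 nm).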
Pol eta inh-1: blocks human DNA polymerase eta activity; Q9Y253; recombinant Pol eta, fluorescent DNA replication assay; Potency, µM (highest dose often 114 µM), without a hit: at the top dose activity change, negative = inhibition, hits mostly inhibitors; actives 1.2% (n = 390,000); AID 588591; note: % is set by controls: 0 for no effect and ±100 for the full control effect
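Fluorescent replication assay: 50 nM final substrate added after a 15 min room-temperature compound preincubation with 10 nM enzyme. Signal taken at 0 min and again at 10 min.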
Pol kappa inh-1: blocks human DNA polymerase kappa activity; purified Pol kappa, fluorescent DNA synthesis assay, 10 min; Potency, µM (titrated, usually from 107 µM), inactives show at the highest dose activity, negative = inhibition, usual class: inhibitors; actives 0.53% (n = 400,000); AID 588579; note: % is set by controls: 0 for no effect and ±100 for the full control effect
Target sequence (Q9UBT6 whole entry, looked up): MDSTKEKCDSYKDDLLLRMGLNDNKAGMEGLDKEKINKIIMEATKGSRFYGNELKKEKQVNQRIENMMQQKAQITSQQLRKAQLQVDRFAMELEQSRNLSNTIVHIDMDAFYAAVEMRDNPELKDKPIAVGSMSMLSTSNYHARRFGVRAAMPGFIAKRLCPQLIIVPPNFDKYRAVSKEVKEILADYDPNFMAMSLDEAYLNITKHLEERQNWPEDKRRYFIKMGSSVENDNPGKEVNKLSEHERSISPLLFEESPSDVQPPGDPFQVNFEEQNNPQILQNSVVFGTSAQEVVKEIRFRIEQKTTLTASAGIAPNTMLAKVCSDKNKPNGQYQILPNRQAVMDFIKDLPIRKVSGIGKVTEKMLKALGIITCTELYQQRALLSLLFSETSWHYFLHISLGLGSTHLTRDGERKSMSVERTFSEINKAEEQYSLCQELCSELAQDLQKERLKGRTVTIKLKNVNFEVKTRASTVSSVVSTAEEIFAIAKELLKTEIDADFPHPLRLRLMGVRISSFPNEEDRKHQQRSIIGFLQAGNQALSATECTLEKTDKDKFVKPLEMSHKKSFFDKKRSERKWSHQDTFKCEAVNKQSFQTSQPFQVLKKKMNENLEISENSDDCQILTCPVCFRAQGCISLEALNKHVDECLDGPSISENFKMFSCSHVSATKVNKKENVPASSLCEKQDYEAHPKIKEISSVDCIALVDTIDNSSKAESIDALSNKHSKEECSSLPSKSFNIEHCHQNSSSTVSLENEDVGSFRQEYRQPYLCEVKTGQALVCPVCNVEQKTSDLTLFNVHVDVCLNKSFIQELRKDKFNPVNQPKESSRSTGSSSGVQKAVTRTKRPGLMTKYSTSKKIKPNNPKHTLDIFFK
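10 nM Pol kappa preincubated 15 min at room temperature with compounds, then reaction started with substrate at 50 nM final. Fluorescence read kinetically at 0 and 10 min; buffer-only wells served as negative control.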
Pol beta inh: inhibitors of human DNA polymerase beta; P06746; Potency, µM (top dose mostly 114 µM), for the others: at the highest dose activity change, negative = inhibition, usual class: inhibitors; actives 1.3% (n = 340,000); AID 485314; Pol beta primer extension/strand displacement, fluorescence kinetic; note: % is set by controls: 0 for no effect and ±100 for the full control effect
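10 nM enzyme + cpd, 15 min RT; start with substrate 50 nM final; read 0 min and after 10 min RT. Corrected, normalized data; 4-parameter Hill curve fit.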
FEN1 inh: human FEN1 inhibition; Recombinant FEN1 flap cleavage, fluorescence, 15 min; Potency, µM (series often up to 114 µM), inactives show at the highest dose activity change, negative = inhibition, usual class: inhibitors; actives 0.35% (n = 390,000); AID 588795; note: % is set by controls: 0 for no effect and ±100 for the full control effect; nearly all actives have a fitted effect of over 65% in size
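Concentration–response screening of FEN1 (10 nM): 15 min compound preincubation at room temperature, reaction started with 50 nM substrate and read at 0 and 15 min. Corrected, normalized data were fitted by a four-parameter Hill equation.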
POLI cherry-pick: Inhibitors of human DNA polymerase iota, confirmation; AID 720496; actives 77% (n = 1,500); shares compounds with Pol kappa inh-1; Potency, µM, most hits filed as inhibitors; Pol iota primer extension, TAMRA/BHQ fluorescence
Pol kappa inh-2: Pol kappa (human) inhibition, cherry-pick confirmation. Potency, µM, actives largely listed as inhibitors. shares compounds with Pol eta inh-1. purified Pol-kappa, fluorescent strand-displacement substrate. AID 720501. actives 76% (n = 920)
Pol eta inh-2: confirmation of human DNA polymerase eta inhibitors | shares compounds with Pol eta inh-1 | Pol eta primer extension, TAMRA/BHQ fluorescence, 10 min | Potency, µM, hits mostly inhibitors | actives 64% (n = 2,600) | AID 720502
An asterisk follows results filed as active; ? = inconclusive; nt = not tested or not shown; [ ] = remark or other dose. Only some compounds are listed: those with a hit (about 2.4% of all), similar ones and a draw of the others. Calls come from the whole dose curve; as a rule, active = well fitted curve in the direction sought with a large enough effect; inconclusive = small, poorly fitted or top-dose-only effect, or another doubt; inactive = no such curve, though single readings can be large; an effect the other way counts as inactive or inconclusive. Potency is the fitted concentration of half-maximal effect.

SMILES	POLI inh	WRN inhibitor	Pol eta inh-1	Pol kappa inh-1	Pol beta inh	FEN1 inh	POLI cherry-pick	Pol eta inh-2	others
O=C(NCc1cccc(CNC(=O)C(=O)NCc2ccco2)c1)C(=O)NCc1ccco1	?	?	28µM*	-60%	22µM*	-5%	67*	76*	Pol kappa inh-2=?
Cc1ccnc(NC(=O)Nc2ccc3c(c2)N(C)C(=O)CS3)c1	-4%	-31%[57.1 µM]	4%	-16%	-1%	1%	nt	nt
O=C1/C(=C/c2ccco2)SC(=S)N1CC1CCCO1 (configuration not stated)	22µM*	?	50µM*	89µM*	13µM*	-23%	?	67*	Pol kappa inh-2=42*
O=[N+]([O-])c1cc(/C=N/Nc2nc3ccccc3[nH]2)c(O)cc1O	45µM*	?	4.5µM*	40µM*	20µM*	?	?	?
CC(=O)OCCNc1cc(N2CCN(C)CC2)c2noc3c2c1C(=O)c1ccccc1-3	52%	-29%	-18%	-22%	1%	-28%	nt	nt
CCN(CC)C(=O)COC(=O)c1cc(-c2ccco2)nc2ccccc12	14µM*	?	40µM*	79µM*	28µM*	?	47*	67*
COc1ccc(C(NC(=O)C2CCN(Cc3ccc(Oc4ccccc4)cc3)CC2)c2ccccc2C)cn1 (configuration not stated)	nt	-6%	nt	nt	nt	nt	nt	nt
CC(=O)Nc1ccc(NC(=O)CSc2nc(N)c(NC(=O)c3ccccc3F)c(=O)[nH]2)cc1	40µM*	?	25µM*	?	?	-2%	67*	?	Pol kappa inh-2=?
CN=c1scc(C)n1/N=C/c1ccc(O)cc1	-9%	0%	-19%	-10%	16%	-5%	nt	nt
CN(CC(=O)Nc1ccc(Cl)c(C(F)(F)F)c1)S(=O)(=O)c1cnc[nH]1	nt	6%	-16%	nt	nt	nt	nt	nt
C[C@H](CCC(=O)NCC(=O)O)C1CC[C@H]2[C@H]3C(C[C@H](O)[C@]12C)[C@@]1(C)CC[C@@H](O)C[C@H]1C[C@H]3O (some centres not stated)	nt	nt	nt	7%[19.4 µM]	nt	nt	nt	nt
CSc1nsc(/C=C/Nc2ccc(C(=O)O)cc2)c1C#N	56%	-6%	28µM*	-9%[60.1 µM]	32µM*	-7%	75*	43*
CCC(CC)C(=O)N(C)c1c(C)nc2c(OCC=C(C)C)cccn12	nt	1%	nt	nt	nt	nt	nt	nt
N#Cc1ccccc1N1CCN(C(=O)c2ccc(NC(=O)c3ccc(Br)o3)cc2)CC1	22µM*	-26%	22µM*	71µM*	nt	-7%	?	76*	Pol kappa inh-2=?
CCOc1ccccc1NC(=O)CN1C(=O)C(=O)c2ccccc21	19%	nt	-14%	-3%	-17%	-1%	nt	nt
Cc1ccc2c(c1)C(c1ccccc1)N(C(=O)c1ccc(S(=O)(=O)N3CCCC3)cc1)CC(=O)N2 (configuration not stated)	-13%	nt	-16%	-9%	14%	-16%	nt	nt
CN(C)c1ccc(/C=C2\SC(=S)N(Nc3ncc(C(F)(F)F)cc3Cl)C2=O)cc1	11µM*	50µM*	45µM*	18µM*	-1%	?	21*	19*
CCOc1cccc(/C(O)=C2/C(=O)C(=O)N(Cc3cccnc3)C2c2ccco2)c1 (configuration not stated)	-1%	-4%	0%	-17%	12%	1%	nt	nt
CCN(c1ccccc1)S(=O)(=O)c1cc(NC(=O)CSc2n[nH]c(=O)[nH]c2=O)ccc1Cl	-30%	-2%	-6%	-3%	5%	-18%	nt	nt
O=C1NC(=S)N(C(=O)c2ccc(F)cc2)/C1=C/c1cccnc1	?	?	-10%	-9%	?	-7%	nt	nt
CC(C)CCNC(=O)c1ccc(Cn2c(=S)[nH]c3ccccc3c2=O)cc1	?	-6%[11.6 µM]	?	0%	?	-15%	?	nt

Screening data (PubChem BioAssay)
